# Screening results as filed in PubChem BioAssay.
# Pf growth 48h: inhibits P. falciparum growth in the first generation, 48 h; P. falciparum luciferase growth in erythrocytes, 48 h; Potency, µM (top dose mostly 28.7 µM), inactives show top-dose activity change, negative = inhibition, actives largely listed as inhibitors; 310,000 compounds, 5.9% hits; AID 504832; also: potency is read from the fitted curve at half-maximal effect; % is scaled to controls: 0 for no effect and ±100 for the full control effect
#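 Here the parasites carry a stable luciferase gene and grow inside erythrocytes in Albumax-based RPMI medium with compound for one erythrocytic cycle. Activity is scored as loss of luminescent signal.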
# SARS PLP yeast: blocks SARS-CoV papain-like protease in a yeast assay; S. cerevisiae expressing SARS-CoV PLpro, growth rescue; Potency, µM (doses to about 32.9 µM), for inactives: at the highest dose activity, positive = growth rescue, usual class: activators; 330,000 compounds, 0.19% hits; calls by dose curve; also: potency is read from the fitted curve at half-maximal effect; 0% is about no effect; nearly all actives have a fitted effect of over 55% in size
# Shiga inhibitor: Shiga toxin inhibition; Vero cells, Shiga toxin protein synthesis inhibition reporter; inhibition, % at 38.7 µM; 290,000 compounds, 9.2% hits; AID 2315; in the data active = inhibition mostly above about 28%, no sharp cut-off; inactive = mostly below about 43%; also: 0% is about no effect
# AMA1 RON2 block: inhibitors of Plasmodium falciparum AMA1-RON2 interaction | 360,000 compounds, 0.2% hits | AlphaScreen AMA1-biotinylated RON2 peptide binding | Potency, µM (highest dose often 58.2 µM), for the others: at the top dose activity change, negative = inhibition, actives largely listed as inhibitors;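 also: potency is read from the fitted curve at half-maximal effect; 0% = vehicle wells and -100% = peptide control; nearly all actives have a fitted effect of over 45% in size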
#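 AMA1 (3D7) with his tag at 25 nM final met compounds first, then biotinylated RON2 peptide at 25 nM; detection used donor plus acceptor beads, 10 µg/mL apiece, read by AlphaScreen after 30 min at room temperature.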
# CHX counter: counter-screen for Shiga toxin inhibitors: cycloheximide protein synthesis inhibition; cell reporter, cycloheximide protein synthesis inhibition counterscreen; max response, %; 300,000 compounds, 12% hits; AID 2314; in the data active = max response mostly above about 13%, no sharp cut-off; inactive = mostly below about 14%; also: read at 38.3 µM for the half of the compounds with a filed dose; 0% is about no effect
# Pf growth 96h: P. falciparum growth inhibition at 96 hours; P. falciparum luciferase reporter growth, 96 h; Potency, µM (highest dose often 28.7 µM), inactives show at the top dose activity change, negative = inhibition, most hits filed as inhibitors; 320,000 compounds, 6.9% hits; also: potency is read from the fitted curve at half-maximal effect; % is scaled to controls: 0 for no effect and ±100 for the full control effect
#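 Plates of compound plus infected erythrocytes (2% hematocrit, 0.05% parasitemia final) incubate 96 hours, 37 C, 5% CO2. Detection reagent added; reduced luminescence from the parasites' luciferase reporter flags inhibition.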
# Starred values were filed as active, the others as inactive; ? = inconclusive; / = no result shown; ! = not confirmed by another sample; [ ] = remark or other dose. Hits are enriched below; roughly 19% of the tested compounds scored in any of these assays. Unless noted, calls follow the shape of the dose curve; as a rule, active = well fitted curve in the direction sought with a large enough effect; inconclusive = small, poorly fitted or top-dose-only effect, or another doubt; inactive = no such curve, though single readings can be large; an effect the other way counts as inactive or inconclusive.
SMILES,Pf growth 48h,SARS PLP yeast,Shiga inhibitor,AMA1 RON2 block,CHX counter,Pf growth 96h
CC(C(N)=O)N1C(=O)NC2(CCCc3ccccc32)C1=O (stereo not drawn),11.7%,0.8%,-6.8,-13.7%,-1.0,23.1%
O=C1NC2(CCCCC2)C(=O)N1/N=C/c1ccc(O)cc1O,/,4.3%,53.0*,59.4%,38.0*,?
COc1ccc(C(C(=O)NC2CCCCC2)N(C(=O)Cc2c[nH]c3ccccc23)c2ccc(NC(C)=O)cc2)cc1OC (stereo not drawn),10.4µM*,-0.9%,-12.7,-3.9%,-2.4,9.28µM*
CCn1cnc2sc(C(=O)N3CCN(c4ccc(OC)cc4)CC3)c(C)c2c1=O,-14.1%,-6.7%,-6.6,-4.6%,1.2,16.9%
O=c1/c(=C\c2cccnc2)sc2nc3ccccc3n12,60.4%,-2.9%,127.2*,-5.5%,31.3*,2.6%
CC(NC(=O)CN(Cc1ccccc1)S(=O)(=O)c1ccccc1)c1cccnc1 (stereo not drawn),?,3.5%,/,-4.4%,/,?
Cc1c(OCC(=O)NCCCN2CCCC2=O)ccc2c3c(c(=O)oc12)CCCC3,?,3.4%,-3.6,4.2%,0.3,18.5µM*
C/C(=N\NC(=O)c1ccc(C)cc1C)c1ccc2c(c1)OCO2,10.4µM*,1.2%,67.5*,14.2%[11.6 µM],25.9*,3.7µM*
CC1(C)Cc2c(sc(NC(=O)c3ccco3)c2C(=O)O)CO1,/,-6.1%,43.5,19.6%,29.7*,216.9%
CC[N+]1(CC(O)COC2CC(C)CC(C)(C)C2)CCOCC1 (stereo not drawn),?,0.4%,-2.1,13.2%,-1.9,?
Cc1nn(C)c(C)c1CN(C(=O)C1CCC(=O)N(C2CCCCCC2)C1)C(C)C (stereo not drawn),?,?,43.3,2.9%,31.2*,11.7µM*
CC(NC(=O)COC(=O)c1ccc(Br)o1)c1ccccc1 (stereo not drawn),6.6%,5.7%,/,-11.6%,/,36.7%
O=C(N/N=C/c1c(O)n(CCC2=CCCCC2)c(=S)[nH]c1=O)c1ccccc1,15.9%,11.2µM*,37.6*,33.8%,34.9*,4.8%
Cc1ccnc(NC(=O)c2ccccc2[N+](=O)[O-])c1,46.2%,5.3%,19.4,0.0%,18.9*,42.1%
COc1cc2c(cc1OC)CN(C(=O)CSc1ccccc1C)CC2,/,0.8%,/,-7.2%,/,/
Cc1nn(CC(=O)N2CCc3ccccc3C2)c(C)c1Cl,3.0%,-3.6%,-9.3,11.7%,-1.9,?
CCNC(=S)N/N=C(\C)c1cccc(C(F)(F)F)c1,9.4%,?,24.1,29.4%,17.0,11.7µM*
O=C(NCc1ccccc1)c1ccc(-c2ccccc2C(F)(F)F)o1,8.1%,-1.5%,11.4,5.4%,37.1*!,?
COC(=O)c1c(C(=O)OC)c2ccncn2c1Cl,/,5.0%,-4.1,7.2%,-2.4,0.9%[5.75 µM]
Cc1cc(N)nc(=O)n1C1CC(O)C(CO)O1 (stereo not drawn),/,/,/,-2.6%,/,/
CN(C(=O)CSc1cc(Cl)ccc1Cl)C1CCS(=O)(=O)C1 (stereo not drawn),/,-1.5%,/,-10.2%,/,/
CN(CC(=O)N1CCN(c2ccccc2)CC1)C1CCCc2ccccc21 (stereo not drawn),-16.1%,-0.1%,10.9,-13.9%,-1.3,-8.5%
CCc1cccc(NC(=O)CCS(=O)(=O)c2ccc(Br)cc2)c1,12.9%,-1.6%,-6.5,13.4%,7.1,-3.6%
O=C(COC(=O)Cn1nnc2ccccc21)Nc1ccccc1Br,15.4%,-2.0%,-3.3,-4.2%,-1.7,0.0%
CCC(C)(C)NC(=O)c1ccc2c(c1)N(CC(=O)N1CCCC1)C(=O)C(C)(C)O2,?,-0.2%,/,3.5%,1.8,-32.8%
SMILES,Pf growth 48h,SARS PLP yeast,Shiga inhibitor,AMA1 RON2 block,CHX counter,Pf growth 96h
CC(C)c1ccc(OCC(=O)NNC(=O)c2cnccn2)cc1,?,1.3%,23.7,70.6%,2.9,10.4µM*
Cc1cccc(NC(=O)c2cc(S(=O)(=O)N3CCCC3)cn2C)c1,14.2%,-3.4%,-3.2,8.3%,0.6,-21.5%
COc1ccc(/C=C/c2ccc3ccccc3[n+]2C)cc1OC,1.17µM*,-4.4%,71.0*,-15.5%,43.5*,10.1%
COc1ccc(CNC(=O)CN2C(=O)NC(Cc3ccccc3)(c3ccccc3)C2=O)cc1OC (stereo not drawn),?,2.2%,/,-3.9%,/,14.7µM*
COCCN1C[C@@H](CO)O[C@@H](n2cnc3c(NCCO)ncnc32)C1,/,/,/,62.8%,/,/
CN(CCc1ccccn1)C(=O)CCc1nnc(CCCc2ccccc2)o1,-16.5%,-0.3%,72.8*,-10.3%,45.0*,?
O=C(Nc1ccccc1)Nc1ccc(C(=O)N2CCCC2)cc1,266.2%,-4.2%,44.5*,23.7%,19.0*,16.1%
Cc1cccc(Nc2nc(OCC#N)nc(N(C)C)n2)c1,-179.3%,0.5%,-0.4,10.4%,-1.9,11.7µM*
CC(C)(C)OC(=O)NN1CC(=O)N2[C@@H](Cc3c([nH]c4ccccc34)C2(C)C)C1=O,1.4%,-0.2%,-7.7,0.2%,-0.4,5.8%
C=CCOc1ccccc1CN1CCSCC1,8.9%,1.3%,-23.0,-19.9%,-5.2,0.9%
Cc1ccc2[nH]c(=O)cc(C(=O)OC(C)C)c2c1,-18.7%,0.5%,-7.0,-14.8%,-1.2,-8.1%
CCOc1ccc(-n2cnc3scc(-c4ccc(OC)c(OC)c4)c3c2=O)cc1,?,2.6%,-8.4,-22.2%,-0.7,2.62µM*
COC(=O)c1c(C)noc1-c1snnc1C,-4.1%,0.3%,-16.8,5.8%,-1.8,30.7%
CCc1ccc(NC(=O)c2noc3c2CCc2ccccc2-3)cc1,/,4.8%,27.4,-3.0%,10.1,?
Cc1ccc2[nH]c(C(=O)NN=C3CCCCC3)c(-c3ccccc3)c2c1,?,-0.1%,10.9,66.8%,-1.4,9.28µM*
CC(=O)N(c1ccc(C)cc1)c1nc(C)cc(C)c1C#N,-0.8%,2.7%,-6.7,3.1%,-1.4,39.9%
O=C1c2ccccc2-c2nc3ccccc3nc21,?,-15.7%,52.4,3.7%,28.7*,/
CN(C)C(=O)c1cccc(-c2cnc3c(NC=O)cc(-c4ccccc4F)cn23)c1,/,/,/,0.0%,/,/
COc1cc(/C=N\NC(=O)c2cccnc2)ccc1OC(=O)c1ccccc1Cl,?,-7.2%,-8.0,10.0%,-0.5,6.5%
COc1ccccc1N1CCN(C(=O)C2CCCN(c3ncnc4c3nc3n4CCCCC3)C2)CC1 (stereo not drawn),9.28µM*,19.6%,26.8,5.3%,5.6,-20.5%
C/C(=C\C(=O)c1ccc(Cl)cc1)Nc1ccc(N2CCOCC2)cc1,/,3.7%,21.4,-11.0%,-1.6,-11.6%
COc1ccc(CNC(=O)CN=C2NC(=O)C(c3ccccc3)(c3ccccc3)N2)cc1,10.2%,20.6%,31.3*,7.8%,11.5,21.5%
Nc1ccc(CSc2ccc(Cl)cc2)cc1,67.9%,-13.5%,58.6*,8.3%,23.8*,58.4%
